Experimental data from PubChem BioAssay AID504773 (Broad Institute, 2011).
Measured potencies and affinities stand elsewhere. The source made the active and inactive calls.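 How the source made its calls: active means polarization signal falls with dose and the fitted half-maximal concentration is at or below ten times the sample's top valid dose; inconclusive means flat curve at 30 to 70% inhibition, or poor fit; inactive means signal rises, flat within 30%, or potency beyond limit.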

These compounds were tested against Golgi-associated PDZ and coiled-coil motif-containing protein (Homo sapiens) (UniProt Q9HD26) (assay: potency against CAL PDZ-peptide interaction – biochemical, fluorescence polarization, Cerulean-tagged CAL PDZ, cherry-picks, dose response (AID 504773)). Settings: CAL PDZ-peptide binding, 1 h; series mostly up to 50 µM.

Compound | outcome
c1ccc2[nH]c(CCNC3CCCCC3)nc2c1 | inactive
CSC1=NP(=S)(SC)N2CCCC2=C1C#N (stereo unspecified) | inactive
O=c1[nH]c(CN2CC=C(c3ccccc3)CC2)nc2scc(-c3ccccc3)c12 | inactive
COc1cc(/C=C2\C(=O)NC(=O)N(c3ccccc3)C2=O)c([N+](=O)[O-])cc1OC | inactive
CC(C)CN1CCN(Cc2cccc3c2OCO3)CC1CCO (stereo unspecified) | inactive
Cc1cc(C)c(C(=O)N2CCC3(CC2)OCCO3)c(C)c1 | inactive
O=C(c1ccc(F)cc1Cl)N1CCC2(CC1)OCCO2 | inactive
COc1ccc(CNCCc2c[nH]c3ccccc23)c(OC)c1OC | inactive
Cn1c(=O)c2c(nc(-c3ccc(N(CCCl)CCCl)cc3)n2C)n(C)c1=O | inactive
O=C1CN=C(c2ccccc2)c2oc3ccc(Br)cc3c2N1 | inactive
COc1cc(C)cc(CN2CC=C(c3ccccc3)CC2)c1O | inactive
